PubChem BioAssay AID488969 (Vanderbilt High Throughput Screening Facility, 2010)
Over roughly 110,000 compounds, “z-score” has its median near -0.1; the highest 2% begin near 2. The full list was thinned out, with the highest values kept by preference. Activity calls are given as the source filed them.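 Rule for the calls: active = z-score in the third read window above 3 or below -3; inactive = the rest.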

target: Metabotropic glutamate receptor 8 (Rattus norvegicus) (UniProt P70579); test: rat mGluR8 modulators via GIRK flux, primary screen, cell-based, thallium flux, HTS (AID 488969); details: HEK293 rat mGluR8, GIRK (G protein-gated inwardly rectifying potassium channel) thallium flux, FluoZin2; at 10 µM; stronger effect = higher value; submaximal glutamate (EC20) added with thallium
Sequence (P70579 whole entry, looked up): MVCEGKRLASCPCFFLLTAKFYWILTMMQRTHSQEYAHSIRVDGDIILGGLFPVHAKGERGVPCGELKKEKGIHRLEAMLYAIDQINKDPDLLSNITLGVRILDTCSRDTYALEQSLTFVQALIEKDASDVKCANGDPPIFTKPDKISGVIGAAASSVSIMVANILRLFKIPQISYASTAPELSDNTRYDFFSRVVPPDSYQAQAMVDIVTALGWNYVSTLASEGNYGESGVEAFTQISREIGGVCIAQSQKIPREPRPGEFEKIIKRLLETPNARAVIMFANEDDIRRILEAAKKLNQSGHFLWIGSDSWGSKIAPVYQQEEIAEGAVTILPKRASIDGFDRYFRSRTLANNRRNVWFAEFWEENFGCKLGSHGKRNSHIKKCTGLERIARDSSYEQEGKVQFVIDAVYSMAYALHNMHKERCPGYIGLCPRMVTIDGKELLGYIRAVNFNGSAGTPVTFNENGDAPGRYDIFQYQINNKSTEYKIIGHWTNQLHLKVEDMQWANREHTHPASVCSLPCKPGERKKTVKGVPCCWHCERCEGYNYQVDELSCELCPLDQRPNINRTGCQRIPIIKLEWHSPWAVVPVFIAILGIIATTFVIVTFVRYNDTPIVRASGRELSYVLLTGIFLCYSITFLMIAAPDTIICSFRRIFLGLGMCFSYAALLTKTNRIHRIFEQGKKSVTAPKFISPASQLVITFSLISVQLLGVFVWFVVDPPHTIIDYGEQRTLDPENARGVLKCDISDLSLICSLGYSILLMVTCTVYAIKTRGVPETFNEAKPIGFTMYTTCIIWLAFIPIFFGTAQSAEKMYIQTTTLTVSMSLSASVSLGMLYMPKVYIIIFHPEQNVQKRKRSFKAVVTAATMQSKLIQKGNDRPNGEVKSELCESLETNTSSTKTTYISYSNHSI

Row | Compound | z-score
1 | Cc1ccc(S(=O)(=O)CC(=O)c2ccc(C)c([N+](=O)[O-])c2)cc1 | -0.799
2 | CN1C2=C(C#N)C(c3ccccc3)(C(F)(F)F)NC(=O)N2c2ccccc21 (stereo not drawn) | -0.282
3 | CC(Cc1ccccc1)NC(=O)c1ccc([N+](=O)[O-])cc1 (stereo not drawn) | -0.0984
4 | NC(=O)c1ccccc1OCC(=O)NC12CC3CC(CC(C3)C1)C2 | -0.0638
5 | C[N+](C)(C)CCNC(=O)c1c(O)c2c([nH]c1=O)CCCC2 | 0.798
6 | CCC(=O)Nc1ccc(N2CCCCC2)cc1 | -0.169
7 | Cc1ccc(-c2cc(N)n(Cc3ccc(Cl)cc3)n2)cc1 | -0.532
8 | CCOC(=S)NC(=O)c1sc2ccccc2c1Cl | 11.1 (active)
9 | Fc1ccc(-c2cc(-c3nnc4n3CCCCC4)c3ccccc3n2)cc1 | -0.316
10 | CCOc1ccc(/C=C/C(=O)Nc2ccc(N3CCOCC3)cc2)cc1 | -0.494
11 | NC(=O)CSc1ncc(-c2ccccc2)[nH]1 | 0.142
12 | CC(C)c1cc(C(F)(F)F)n2nc(C(=O)Nc3ccc4c(c3)OCO4)cc2n1 | 4.57 (active)
13 | O=C(c1cnn2c(C(F)(F)F)cc(-c3ccco3)nc12)N1CCCCCC1 | 2.24
14 | Cc1ccc(NC(=O)CN2C(=O)C3CCCCN3C(=O)c3ccccc32)cc1 (stereo not drawn) | 0.0289
15 | CCOc1ccc(Cc2c(Cl)nc(SC)nc2N(C)C)cc1 | -0.458
16 | CC(=O)Oc1c(C(=O)c2nnc(C)o2)c(=O)n(C)c2ccccc12 | -0.074
17 | Cc1ccc(C(=O)OCC(=O)NCc2ccco2)cc1 | -0.195
18 | CCN1CCCC1CNC(=O)C(=O)Nc1cccc(OC)c1 (stereo not drawn) | 2.04
19 | CC(C)(C)c1ccc(C(=O)NC(=S)Nc2nc3c(s2)CCCC3)cc1 | 1.95
20 | Cc1sc(NC(=O)CSc2nnc(-c3ccc(F)cc3)o2)c(C#N)c1C | -0.213
21 | COC(=O)c1cc(OC)c(OC)cc1NCC(=O)Nc1ccc(OC)c(OC)c1 | -0.419
22 | CN=Cc1nc(-c2ccccc2)oc1O | 1.62
23 | Fc1ccc2nc(-c3ccccc3)nc(SCc3nnc(-c4ccccc4)o3)c2c1 | 14.3 (active)

Row | Compound | z-score
24 | Cc1ccccc1C(=O)NNC(=S)Nc1cccc(C(F)(F)F)c1 | -0.0547
25 | CC(C)CNS(=O)(=O)c1ccc(OCC(=O)Nc2ccc3c(c2)OCO3)c(Cl)c1 | -0.19
26 | NC(=O)CSc1nc2c(sc3ccccc32)c(=O)n1CCCN1CCOCC1 | 0.869
27 | O=C(Oc1c(Cl)cc(Cl)c2cccnc12)c1cccs1 | 2.7
28 | CCCn1c(N)c(C(=S)NC(=O)C2CC2)c(=O)n(C)c1=O | 0.941
29 | O=C(NC(=S)Nc1ccccc1N1CCOCC1)c1sc2ccccc2c1Cl | 1.18
30 | Cc1ccc(C)c(OCC(O)CN2C(C)CCCC2C)c1 (stereo not drawn) | 3.05 (active)
31 | O=C(CCCCCn1c(=S)[nH]c2ccc(Br)cc2c1=O)NCC1CCCO1 (stereo not drawn) | 1.92
32 | c1ccc(N2CCN(c3c4c(nc5ncnn35)CCC4)CC2)cc1 | -0.139
33 | Clc1ccc2c(N3CCCC3)ccnc2c1 | 2.36
34 | C#CC(CO)N(CCN(Cc1ccccc1)C(C#C)CO)Cc1ccccc1 (stereo not drawn) | 2.19
35 | CCOC(=O)N1CCC(N2C(=O)c3ccc(C(=O)NCc4ccco4)cc3C2=O)CC1 | -0.36
36 | CC(C)(C)NC(=O)CN(C(=O)Cn1nnc(-c2ccc(Cl)cc2)n1)C1CCN(Cc2ccccc2)CC1 | -0.128
37 | O=C(NC(=S)Nn1cnc2c(cnn2-c2ccccc2)c1=O)c1ccccc1 | -0.101
38 | CCOC(=O)c1cc2sccc2n1CC(=O)N1CCCC1 | -0.278
39 | COCCCNCCCCOc1ccccc1-c1ccccc1 | 0.319
40 | CCN(CC)S(=O)(=O)c1ccc(NCc2ccccc2)nc1 | -0.962
41 | O=C(Nc1ncc2c(n1)-c1ccccc1CC2)c1cccc(Cl)c1 | -0.891
42 | C/C=C/c1ccc(OCCOCCOc2cccc3cccnc23)c(OC)c1 | -0.356
43 | Cc1cccc(NC(=O)c2cccs2)n1 | 0.965
44 | CCc1cccc(CC)c1NC(=O)COC(=O)c1ccc2c(c1)S(=O)(=O)c1ccccc1C2=O | -0.326
45 | CC(NC(=O)COc1ccccc1)C(=O)NC1=NCCS1 (stereo not drawn) | 3.96 (active)
46 | O=C(COC(=O)c1cccs1)c1ccc2c(c1)OCCO2 | -0.579

Row | Compound | z-score
47 | CCOC(=O)CCSc1nc(C)c2cc(OC)ccc2n1 | -0.0662
48 | CCCCOc1ccc(C(=O)N2CCC(C)CC2)cc1 | -0.401
49 | O=[N+]([O-])c1ccc(NC(=S)N2CCN(c3ccc(F)cc3)CC2)cc1 | -0.0841
50 | CCOC(=O)C1CCCN(C(=O)Cn2sc3nc(C)cc(C)c3c2=O)C1 (stereo not drawn) | 2.2
51 | O=C(CSc1nc2ccccc2c(=O)n1-c1ccc(F)cc1)Nc1ccc(N2CCOCC2)cc1 | -0.000577
52 | CCOC(=O)c1oc2ccc(OC)cc2c1NC(=O)CN1CCN(C)CC1 | 0.148
53 | COC(=O)c1cc(NC(=O)C2CC2)cc(C(=O)OC)c1 | 0.0071
54 | CS(=O)(=O)c1ccc2nc(NC(=O)Nc3ccc(Cl)c(Cl)c3)sc2c1 | 3.23 (active)
55 | Cn1cc(Cl)c(C(=O)Nc2nc3ccc(Cl)cc3s2)n1 | 0.119
56 | C/C=C/COC(=O)c1[nH]c2c(c1C)C(=O)CC(c1ccco1)C2 (stereo not drawn) | -0.237
57 | Cc1ccc(/C=C/C(=O)c2ccc(C)cc2)cc1 | 0.025
58 | Cc1csc(NC(=O)CSCC(=O)Nc2ccccc2)n1 | 0.462
59 | c1cn(CC2(Cn3ccnc3)COC2)cn1 | 3.15 (active)
60 | CC1(C)Cc2ccccc2C(/C(=N\Nc2cccc(Cl)c2)C(N)=O)=N1 | 3.23 (active)
61 | Cc1cccc(N2CCN(C(=O)c3ccc(Cl)c(S(=O)(=O)N4CCc5ccccc5C4)c3)CC2)c1C | 3.61 (active)
62 | CCn1c(-c2cc3c(C(F)(F)F)nn(C)c3s2)n[nH]c1=S | 7 (active)
63 | COc1ccc2cc(C(=O)NCC(=O)O)sc(=O)c2c1OC | 3.42 (active)
64 | CC1CCN(c2oc(-c3cccc4ccccc34)nc2C#N)CC1 | 0.305
65 | CCc1ccc2oc(-c3cc(N=Cc4cccc(OC)c4O)ccc3O)nc2c1 | -0.649
66 | CC(NC(=O)NC1CCCCC1)C(c1cccs1)N1CCN(Cc2ccccc2)CC1 (stereo not drawn) | -1.18
67 | Cc1cc(C(F)(F)F)nc(SCC(=O)NC2=NC(=O)C(C)S2)n1 (stereo not drawn) | 0.475
68 | O=C(O)CCCSCC(=O)Nc1ccccc1 | 0.633
69 | CN1CCN(CCNC(=O)Nc2ccccc2C(F)(F)F)CC1 | -0.464

Row | Compound | z-score
70 | Cc1ccc2cc(COC(=O)c3ccncc3)c(=O)[nH]c2c1 | -0.162
71 | Cc1n[nH]c(C)c1SCC(=O)Nc1ccc(F)cc1 | 0.159
72 | O=c1cc(CO)occ1OCc1cccc(C(F)(F)F)c1 | 0.0103
73 | O=C(COC(=O)C1=Cc2ccccc2OC1)NC1CCCC1 | -0.184
74 | Cc1nc2c(-c3ccc(F)cc3)c(C)nn2c(C)c1CCC(=O)N1CCN(c2ccccc2)CC1 | -0.81
75 | CC1Cc2ccccc2N1C(=S)NC(=O)c1ccc(Cl)cc1Cl (stereo not drawn) | 13.5 (active)
76 | COCCNC(=O)Nc1ccc2nc(-c3cccs3)c(-c3cccs3)nc2c1 | -0.235
77 | CCOC(=O)C(NC(=O)c1ccccc1)(OCc1ccc(F)cc1)C(F)(F)F (stereo not drawn) | 0.14
78 | CSCCC(NS(=O)(=O)c1ccc2c(c1)oc(=O)n2C)C(=O)NC1CCCc2ccccc21 (stereo not drawn) | 0.148
79 | O=C1CC(N2CCC(O)(c3ccc(Cl)cc3)CC2)C(=O)N1 (stereo not drawn) | 0.198
80 | CC1CCc2nn(CC(=O)NCCN3CCCCC3C)cc2C1 (stereo not drawn) | 0.216
81 | CCOc1ccccc1NC(=O)c1cc(S(=O)(=O)N2CCC3(CC2)OCCO3)ccc1F | -0.432
82 | CCc1ccc2c(c1)c(N=NC1=NC(=O)CS1)c(O)n2CC | 2.98
83 | Cc1ccc2cccc(N=Cc3c(C)[nH]n(-c4ccccc4)c3=O)c2n1 | 0.282
84 | Cn1cccc1C(=O)N1CCN(c2cccc(C(F)(F)F)c2)CC1 | -0.386
85 | CC(C)(C)C1CCc2c(C(=O)NNC(=O)/C=C/C(=O)O)csc2C1 (stereo not drawn) | -0.42
86 | CC(=O)Nc1ccc(C(=O)N2CCCC2)cc1 | -0.0468
87 | O=C(c1cnn2c(C(F)(F)F)cc(-c3ccc4c(c3)OCO4)nc12)N1CCCC1 | -0.369
88 | O=C(Nc1nnc(-c2ccccn2)o1)c1cccc(Br)c1 | 0.334
89 | CCOC(=O)C(C)Sc1nnc(-c2c[nH]c3ccccc23)n1C (stereo not drawn) | 4.19 (active)
90 | CC(C)C(=O)Nc1ccc(-c2csc(-c3ccccc3)n2)cc1 | -0.165
91 | CC(C)(C)NC(=O)c1ccc2nccnc2c1 | 0.232
92 | COc1cc(OC)cc(-c2cc3nc(C)c(CCC(=O)O)c(=O)n3[nH]2)c1 | 0.713

Row | Compound | z-score
93 | CCOC(=O)C(=O)Nc1ccc2c(c1)OCO2 | 0.0617
94 | COc1ccc(C(=O)NC(=S)NCCO)cc1Br | 4.72 (active)
95 | Cc1ccc(N=Nc2c(N)[nH]n3c(=O)c4c(nc23)CCCC4)cc1 | -0.696
96 | Cc1cc([N+](=O)[O-])c2[nH]c(C(=O)N/N=C/c3ccccc3C(=O)O)c(-c3ccccc3)c2c1 | -0.455
97 | CCOC(=O)c1c(N)sc2c1CCC(CC)C2 (stereo not drawn) | 0.0842
98 | CC1(C)Cc2ccccc2C(=O)N1 | 0.0959
99 | CCOC(=O)Nc1sc2c(c1C#N)CCCC2 | 0.504
100 | O=C1CC(c2ccc(S(=O)(=O)NCCOc3ccccc3)cc2)CN1 (stereo not drawn) | 0.129
101 | Cc1ccc(-c2noc(CCC(=O)NCCN3CCOCC3)n2)cc1 | -0.472
102 | O=C(NNS(=O)(=O)c1ccccc1)c1ccncc1 | -0.151
103 | CC(C)(C)NC(=O)CN1CCC(O)(c2ccccc2)CC1 | -0.263
104 | COC(=O)C(CC(C)C)NC(=O)c1ccc([N+](=O)[O-])c(C)c1 (stereo not drawn) | 2.9
105 | O=C(Oc1ccc([N+](=O)[O-])cc1)c1cccnc1 | -0.0965
106 | Cc1cc(C)n(-c2nncn2NC(=O)c2ccc(Cl)cc2O)n1 | 2.24
107 | Cn1cc(CN2CCc3ccccc3C2)c2ccccc21 | 0.58
108 | CSc1nc(N2CCCC2)c2c(c1C#N)CC(C)(C)OC2 | -0.933
109 | Cc1cc(/C([O-])=C(/C(=S)Nc2ccc(F)cc2)[n+]2ccccc2)c(C)n1-c1ccc(F)cc1 | -0.454
110 | Cc1cccc(-n2c(-c3csc(C)c3C)n[nH]c2=S)c1 | 0.00757
111 | Cc1nn(-c2ccccc2)c(Cl)c1/C=C1\SC(=S)NC1=O | -0.842
112 | COc1cc2[nH]c(=S)n(CCN3CCOCC3)c(=O)c2cc1OC | -0.262
113 | Cc1cc2nc3c(c(=O)n2[nH]1)CCCC3 | -0.219
